Cycloheximide cs – affects cycloheximide protein synthesis inhibition readout, counter-screen. 12% of 300,000 active. max response, %. cell reporter, cycloheximide protein synthesis inhibition counterscreen; in the data active = max response mostly above about 13%, no sharp cut-off; inactive = mostly below about 14%; note: read at 38.3 µM for the half of the compounds with a filed dose; 0% is about no effect
FMDV inh – foot and mouth disease virus antiviral activity | FMDV antiviral cell-based qHTS | Potency, µM (highest dose often 57.9 µM), without a hit: at the top dose activity change, negative = inhibition, usual class: inhibitors | 1.2% of 410,000 active | AID 1159524; calls by dose curve; tested in HEK293T cells; note: read-out not given here; potency is the fitted concentration of half-maximal effect; % is set by controls: 0 for no effect and ±100 for the full control effect; nearly all actives have a fitted effect of over 45% in size
Sm TGR block – S. mansoni TGR enzyme inhibition. 3% of 360,000 active. Potency, µM (titrated, usually from 114 µM), inactives show at the highest dose activity change, negative = inhibition, actives largely listed as inhibitors. purified TGR, DTNB reduction, TNB absorbance 405 nm. Q962Y6; active = well fitted inhibition curve with a large enough effect; inconclusive = small, poorly fitted or top-dose-only effect; inactive = no such curve, though single readings can be large or run the other way; note: potency is the fitted concentration of half-maximal effect; % is set by controls: 0 for no effect and ±100 for the full control effect; nearly all actives have a fitted effect of over 60% in size
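First, TGR (20 nM dispensed) and NADPH were mixed with compound. Second, a 15 min room-temperature incubation followed. Third, further NADPH and then DTNB were added to start the reaction. Finally, TNB absorbance was monitored kinetically.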
Shiga toxin inh – blocks Shiga toxin action in Vero cells | Vero cells, Shiga toxin protein synthesis inhibition reporter | inhibition, % at 38.7 µM | 9.2% of 290,000 active | AID 2315; in the data active = inhibition mostly above about 28%, no sharp cut-off; inactive = mostly below about 43%; note: 0% is about no effect
* hit, by the source's call; ! = not confirmed by another sample. Shown are actives, neighbours in structure and some others; about 12% of the full set was active somewhere.

For c1ccc(CNc2nc(-c3ccc4c(c3)OCO4)nc3ccccc23)cc1 the results were FMDV inh 15%.
O=C(/C=C/N1CCOCC1)c1coc2ccccc12 was read as Cycloheximide cs 35*, FMDV inh -20%, Sm TGR block 79µM* and Shiga toxin inh 63*.
`CC(=O)c1ccc(CCCCCCCCCC(=O)O)s1` gave Cycloheximide cs -3, FMDV inh -28%, Sm TGR block 7% and Shiga toxin inh -11.
Cc1nc2c(ccc3nc(NC(=O)C4CC4)sc32)s1 was read as Cycloheximide cs 52*, FMDV inh 58%, Sm TGR block 7% and Shiga toxin inh 85*.
Screening CN(C)CCNc1nc2sc3c(c2c(=O)n1CCc1ccccc1)CCCCC3 returned Cycloheximide cs -1, FMDV inh -23%, Sm TGR block -2% and Shiga toxin inh -12.
CC1CCCC(C)N1/N=C/c1ccc(Cl)cc1 (stereo not given) was read as Cycloheximide cs -2, FMDV inh 12%, Sm TGR block 0% and Shiga toxin inh 3.
For COc1ccc2nc(NC(=O)CSc3nc(C)cc(C)n3)sc2c1 the results were Cycloheximide cs -4, FMDV inh inconclusive, Sm TGR block -5% and Shiga toxin inh -14.
Screening COc1ccccc1CNC(=O)CN1C(=O)COc2ccc(S(=O)(=O)N3CCC(C)CC3)cc21 returned FMDV inh 5% and Sm TGR block 0%.
Screening CCCN1CCN(CCCNC(=O)c2ccc3c(c2)sc2nc(-c4ccc(C)cc4)cn23)CC1 returned FMDV inh 5% and Sm TGR block -1%.
`COc1cc(-c2cc3n(C)c(C)c(CCC(=O)NCc4ccccc4)c(=O)n3n2)cc(OC)c1OC` gave FMDV inh 1% and Sm TGR block 10%.
For Cc1ccc(-n2ncc3c(N4CCN(Cc5ccccc5)CC4)ncnc32)cc1Cl the results were FMDV inh 13µM* and Sm TGR block -26%.
COc1ccc(-c2nc3ccccn3c2Cl)cc1 was read as Cycloheximide cs 41*, FMDV inh inconclusive, Sm TGR block -1% and Shiga toxin inh 22.
Screening CCCCc1ccc(NC(=O)C2CCCC2)cc1 returned FMDV inh 37%.
For Cc1ccc(S(=O)(=O)CCC(=O)NCCC2=CCCCC2)cc1 the results were FMDV inh -8% and Sm TGR block 4%.
`C/C(=N/NC(=O)c1ccoc1C)C12CC3CC(CC(C3)C1)C2` gave Cycloheximide cs 39*, FMDV inh 32%, Sm TGR block -14% and Shiga toxin inh 5.
Screening CCN1C(=O)C(=C/C=C/c2ccco2)C(=O)N(CC)C1=S returned Cycloheximide cs 2, FMDV inh inconclusive, Sm TGR block 8.9µM* and Shiga toxin inh -5.
Screening Fc1ccccc1CCNCc1ccccc1 returned Cycloheximide cs 2, FMDV inh 2%, Sm TGR block -11% and Shiga toxin inh 4.
Screening Cc1cnc(NC(=O)c2ccc(-c3ccc([N+](=O)[O-])cc3)o2)s1 returned FMDV inh -15% and Sm TGR block -11%.
For COc1ccc(OC)c(C(=O)c2coc3ccc(OC(C)=O)cc23)c1 the results were Cycloheximide cs 25, FMDV inh 12%, Sm TGR block -12% and Shiga toxin inh 38*.
`Cc1c(C(=O)N(C)c2cccc(Cl)c2)cnn1-c1ccccc1` gave Cycloheximide cs 39*, FMDV inh 0%, Sm TGR block -1% and Shiga toxin inh 60*.
For Cc1ccc(C2C(C(=O)c3sc(C)nc3C)=C(O)C(=O)N2CCN2CCOCC2)o1 (stereo not given) the results were Cycloheximide cs -3, FMDV inh -18%, Sm TGR block 40µM* and Shiga toxin inh -7.
Screening C=C(C)CSc1nnc(-c2ccc(OC)cc2)n1N returned Cycloheximide cs 45*, FMDV inh 56%, Sm TGR block 7% and Shiga toxin inh 53*.
Screening Cc1ccc(CN2CCc3nnc(C(NS(C)(=O)=O)C(C)C)n3CC2)cc1C (stereo not given) returned FMDV inh -18%.
Cc1ccccc1/C=N/N=C1/NC(=O)CCS1 was read as Cycloheximide cs 40*, FMDV inh 57%, Sm TGR block -20% and Shiga toxin inh 92*.
Screening ClCCN(CCCl)c1ccc(C=Cc2ccncn2)cc1 returned FMDV inh 0%.
Screening CCN(CC)c1ccc2cc(C(=O)Nc3cccnc3N3CCOCC3)c(=O)oc2c1 returned Cycloheximide cs -2, Sm TGR block 0% and Shiga toxin inh -11.
Screening Nc1c(C(=O)NCc2ccco2)nnn1Cc1ccccc1 returned Cycloheximide cs 15, FMDV inh 20%, Sm TGR block -9% and Shiga toxin inh 22.
For Cc1cccc(-c2nnc(SCC(=O)N3CCCC3)o2)c1 the results were Cycloheximide cs 19*, FMDV inh 43%, Sm TGR block -3% and Shiga toxin inh 93*.
For N#Cc1c(N)nc2c(c1N)CC(COc1ccccc1)O2 (stereo not given) the results were Cycloheximide cs 37*, FMDV inh 19%, Sm TGR block 3% and Shiga toxin inh 52*.
Screening CC(C)(C)N(Cc1ccccc1)C(=O)CN1C(=O)c2ccccc2C1=O returned Cycloheximide cs 38*, FMDV inh 12%, Sm TGR block -11% and Shiga toxin inh 55*.
For Cc1c(N=NC2=C(O)CC(C)(C)CC2=O)c(=O)n(-c2ccccc2)n1C the results were Cycloheximide cs -1, FMDV inh -1%, Sm TGR block 13µM* and Shiga toxin inh -13.
`Cc1cnc(NC(=O)c2cccs2)s1` gave Cycloheximide cs 29*, FMDV inh 1%, Sm TGR block -2% and Shiga toxin inh 67*.
Screening Cc1ccc(CNC(=O)CCNC(=O)c2ccc(Br)o2)cc1 returned Cycloheximide cs -3, FMDV inh 1%, Sm TGR block -1% and Shiga toxin inh -11.
`COc1cc2c(cc1OC)C(COc1ccc3c(C)cc(=O)oc3c1)N(C(=O)Cc1ccc(F)cc1)CC2` (stereo not given) gave FMDV inh 0% and Sm TGR block -2%.
Screening Cc1nc(C)n(CC(=O)N2CCOc3ccc(CN4CCN(C)C[C@@H]4c4ccccc4)cc3C2)n1 returned FMDV inh -15%.
O=C(Nc1ccc(F)c(Cl)c1)N1CC=C(c2c[nH]c3ccccc23)CC1 was read as FMDV inh -15% and Sm TGR block -5%.
Screening COc1ccc(NC(=O)C2CCN(C3=NS(=O)(=O)C(c4ccc(C)c(C)c4)=C3C)CC2)cc1OC returned FMDV inh 2% and Sm TGR block 4%.
`c1ccc(-c2ccc(CN3CCSCC3)cc2)cc1` gave Cycloheximide cs 25*, FMDV inh 13%, Sm TGR block -3% and Shiga toxin inh 77*.
Cc1ccc(CCNC(=O)c2ccc(CSCc3ccccc3Cl)o2)cc1 was read as FMDV inh -23% and Sm TGR block -29%.
For O=C(CCl)Nc1ccc(-c2ccccc2)cc1 the results were Cycloheximide cs -7, FMDV inh 22µM*, Sm TGR block 4.5µM* and Shiga toxin inh -21.
